Test results as given in ChEMBL document CHEMBL1961873, “Compounds: GSK PKIS; Assays: Nanosyn kinase panel” (2012).
Several values for one entry are separate records, joined by “and”; a condition that tells them apart may be missing. Identical values can stand only once.

What follows are compounds tested against MAP kinase-interacting serine/threonine-protein kinase 2 (Homo sapiens) (UniProt Q9HBH9). Settings: at 0.1 µM.
Chain of MAP kinase-interacting serine/threonine-protein kinase 2 (Homo sapiens) (Q9HBH9 whole entry, looked up): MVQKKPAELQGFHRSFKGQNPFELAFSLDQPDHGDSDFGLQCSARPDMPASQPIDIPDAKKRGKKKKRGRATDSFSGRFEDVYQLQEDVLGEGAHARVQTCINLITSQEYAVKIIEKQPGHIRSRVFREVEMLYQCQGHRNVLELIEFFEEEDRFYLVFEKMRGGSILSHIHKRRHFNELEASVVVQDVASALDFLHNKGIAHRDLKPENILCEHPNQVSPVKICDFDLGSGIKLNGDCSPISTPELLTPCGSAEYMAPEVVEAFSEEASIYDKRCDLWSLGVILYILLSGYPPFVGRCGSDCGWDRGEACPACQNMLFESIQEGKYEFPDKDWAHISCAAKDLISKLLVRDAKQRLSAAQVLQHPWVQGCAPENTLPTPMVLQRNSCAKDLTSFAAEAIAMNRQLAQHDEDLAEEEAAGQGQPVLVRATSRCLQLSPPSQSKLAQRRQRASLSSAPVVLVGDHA
Compound `Cc1c2ccc(N(C)c3ccnc(Nc4cccc(S(N)(=O)=O)c4)n3)cc2nn1C` has an inhibition of -0.12%. `Cc1ccc(-c2cc3c(NC(=O)C4CC4)ncnc3o2)cc1` gave an inhibition of 1.94%. With `CN(C)CCNC(=O)Nc1ccc(N(C)c2ccnc(Nc3ccc(CS(C)(=O)=O)cc3)n2)cc1` the inhibition was 0.95%. In the case of `CCS(=O)(=O)c1ccc(OC)c(Nc2ncc(-c3cccc(F)c3)o2)c1`, the inhibition was 1.15%. `CC(C)c1ccc(-c2cc(-c3c[nH]nc3-c3ccccn3)ccn2)cc1` gave an inhibition of 0.97%. Compound `c1ccc(-c2n[nH]cc2-c2ccnc(-c3ccc(OCCn4ccnc4)cc3)c2)nc1` has an inhibition of 0.5%. `COc1ccc(Nc2ncc(-c3ccccc3)o2)cc1OC` gave an inhibition of 4.65%. Compound `Cc1cc(O)cc(C)c1/C=C/c1cncc(C(N)=O)c1` has an inhibition of 4.98%. For `CC1=C(C(=O)Nc2ccc3[nH]nc(C)c3c2)C(c2ccc(C(F)(F)F)cc2)CC(=O)N1` (configuration not stated), the inhibition was 1.45%. `NS(=O)(=O)c1cccc(N/C=C2\C(=O)Nc3ccccc32)c1` gave an inhibition of 1.04%. `Fc1ccc(Nc2nccc(-c3c(-c4ccc(C(F)(F)F)cc4)nn4ncccc34)n2)cc1F` was tested, and the inhibition was 0.89%. For `COc1cc2c(cc1Nc1nc(Nc3cccc(F)c3C(N)=O)c3cc[nH]c3n1)N(C(=O)CN1CCN(C(C)C)CC1)CC2`, the inhibition was 1.33%. `O=C(O[C@H]1CN[C@H](C#Cc2cc3ncnc(Nc4ccc5c(ccn5Cc5cc(F)ccc5F)c4)c3s2)C1)N1CCOCC1` was tested, and the inhibition was 1.3%. Work on `CCN1CCC(C(=O)Nc2n[nH]c3nnc(-c4cccc(F)c4F)cc23)CC1` yielded an inhibition of 0.51%. `N#Cc1cccc(Nc2ncc(-c3ccccc3)o2)c1` gave an inhibition of 2.19%. For `CS(=O)(=O)CCNCc1ccoc1-c1ccc2ncnc(Nc3ccc(OCc4ccccc4)cc3)c2c1`, the inhibition was 0.34%. Work on `COc1cccc(-n2ncc3c(N/N=C/c4ccc(C(=O)NCCN(C)C)cc4)ncnc32)c1` yielded an inhibition of 28.7%. With `COc1cc(N2CCN(C(C)C)CC2)ccc1Nc1nc(Nc2cccc3ncccc23)c2cc[nH]c2n1` the inhibition was -0.09%. Compound `NS(=O)(=O)c1ccc(N/N=C2\C(=O)Nc3ccc(C(=O)NCc4ccncc4)cc32)cc1` has an inhibition of 1.66%. For `CCn1c(-c2nonc2N)nc2cncc(C(=O)NCCNC)c21`, the inhibition was 0.78%. Compound `COC(=O)Nc1nc2cc(Oc3ccc(NC(=O)Nc4ccccc4)cc3)ccc2[nH]1` has an inhibition of 1.92%. With `COc1cc(Nc2ncc(-c3ccccc3)o2)cc(OC)c1` the inhibition was 1.3%. `COc1ccc(-c2nn3ncccc3c2-c2ccnc(Nc3ccc(F)c(F)c3)n2)cc1` showed an inhibition of 2.16%. With `COc1c(C(N)=O)cc(-c2ccc(Cl)cc2)cc1-c1ccc(S(N)(=O)=O)cc1` the inhibition was 2.02%. `Nc1ncnc2occ(-c3ccc(NC(=O)Nc4cc(C(F)(F)F)ccc4F)cc3)c12` was tested, and the inhibition was 7.71% and 2.55%. `CC1=C(C(=O)Nc2ccc3[nH]ncc3c2)C(c2ccc(F)cc2)N=C(c2ccc(C(F)(F)F)nc2)N1` (configuration not stated) showed an inhibition of 0.9%. In the case of `CN1CCN(Cc2ccc(-c3cc4ncnc(Nc5ccc(OCc6cccc(F)c6)c(Cl)c5)c4s3)o2)CC1`, the inhibition was -0.2% and 3.49%. `N#Cc1ccc2c(-c3ccnc(NC4CC4)n3)c(-c3ccc(F)cc3)nn2c1` gave an inhibition of -0.74%. With `CNC(=O)c1ncccc1Nc1nc(Nc2cc3c(cc2OC)CCCN3C(=O)CN(C)C)nc2[nH]ccc12` the inhibition was 1.22%. In the case of `Nc1nccc(-c2c(-c3ccc(F)cc3)ncn2C2CCNCC2)n1`, the inhibition was 0.4% and 0.49%. `c1cnn2ncc(-c3ccnc(NCCCN4CCOCC4)n3)c2c1` showed an inhibition of 1.64%.

The compounds below were run against MAP kinase-interacting serine/threonine-protein kinase 2 (Homo sapiens) (UniProt Q9HBH9). Settings: at 1 µM.
For `Cc1c2ccc(N(C)c3ccnc(Nc4cccc(S(N)(=O)=O)c4)n3)cc2nn1C`, the inhibition was 3.7%. For `Cc1ccc(-c2cc3c(NC(=O)C4CC4)ncnc3o2)cc1`, the inhibition was 5.77%. Compound `CN(C)CCNC(=O)Nc1ccc(N(C)c2ccnc(Nc3ccc(CS(C)(=O)=O)cc3)n2)cc1` has an inhibition of 5.14%. In the case of `CCS(=O)(=O)c1ccc(OC)c(Nc2ncc(-c3cccc(F)c3)o2)c1`, the inhibition was 12.2%. `CC(C)c1ccc(-c2cc(-c3c[nH]nc3-c3ccccn3)ccn2)cc1` showed an inhibition of 2.83%. `c1ccc(-c2n[nH]cc2-c2ccnc(-c3ccc(OCCn4ccnc4)cc3)c2)nc1` was tested, and the inhibition was 7.2%. `COc1ccc(Nc2ncc(-c3ccccc3)o2)cc1OC` was tested, and the inhibition was 26.1%. For `Cc1cc(O)cc(C)c1/C=C/c1cncc(C(N)=O)c1`, the inhibition was 37.8%. `CC1=C(C(=O)Nc2ccc3[nH]nc(C)c3c2)C(c2ccc(C(F)(F)F)cc2)CC(=O)N1` (configuration not stated) gave an inhibition of 4.23%. `NS(=O)(=O)c1cccc(N/C=C2\C(=O)Nc3ccccc32)c1` was tested, and the inhibition was 2.05%. In the case of `Fc1ccc(Nc2nccc(-c3c(-c4ccc(C(F)(F)F)cc4)nn4ncccc34)n2)cc1F`, the inhibition was 2.32%. For `COc1cc2c(cc1Nc1nc(Nc3cccc(F)c3C(N)=O)c3cc[nH]c3n1)N(C(=O)CN1CCN(C(C)C)CC1)CC2`, the inhibition was 4.51%. With `O=C(O[C@H]1CN[C@H](C#Cc2cc3ncnc(Nc4ccc5c(ccn5Cc5cc(F)ccc5F)c4)c3s2)C1)N1CCOCC1` the inhibition was 1.83%. For `CCN1CCC(C(=O)Nc2n[nH]c3nnc(-c4cccc(F)c4F)cc23)CC1`, the inhibition was 1.47%. For `N#Cc1cccc(Nc2ncc(-c3ccccc3)o2)c1`, the inhibition was 8.7%. Compound `CS(=O)(=O)CCNCc1ccoc1-c1ccc2ncnc(Nc3ccc(OCc4ccccc4)cc3)c2c1` has an inhibition of 5.82%. `COc1cccc(-n2ncc3c(N/N=C/c4ccc(C(=O)NCCN(C)C)cc4)ncnc32)c1` showed an inhibition of 67.5%. `COc1cc(N2CCN(C(C)C)CC2)ccc1Nc1nc(Nc2cccc3ncccc23)c2cc[nH]c2n1` gave an inhibition of 1.91%. `NS(=O)(=O)c1ccc(N/N=C2\C(=O)Nc3ccc(C(=O)NCc4ccncc4)cc32)cc1` gave an inhibition of 6.27%. For `CCn1c(-c2nonc2N)nc2cncc(C(=O)NCCNC)c21`, the inhibition was 13.4%. For `COC(=O)Nc1nc2cc(Oc3ccc(NC(=O)Nc4ccccc4)cc3)ccc2[nH]1`, the inhibition was 4.02%. In the case of `COc1cc(Nc2ncc(-c3ccccc3)o2)cc(OC)c1`, the inhibition was 12.4%. Compound `COc1ccc(-c2nn3ncccc3c2-c2ccnc(Nc3ccc(F)c(F)c3)n2)cc1` has an inhibition of 6.26%. Work on `COc1c(C(N)=O)cc(-c2ccc(Cl)cc2)cc1-c1ccc(S(N)(=O)=O)cc1` yielded an inhibition of 5.44%. In the case of `Nc1ncnc2occ(-c3ccc(NC(=O)Nc4cc(C(F)(F)F)ccc4F)cc3)c12`, the inhibition was 40.3% and 28.8%. Compound `CC1=C(C(=O)Nc2ccc3[nH]ncc3c2)C(c2ccc(F)cc2)N=C(c2ccc(C(F)(F)F)nc2)N1` (configuration not stated) has an inhibition of 3.32%. In the case of `CN1CCN(Cc2ccc(-c3cc4ncnc(Nc5ccc(OCc6cccc(F)c6)c(Cl)c5)c4s3)o2)CC1`, the inhibition was 9.13% and 14.2%. Work on `N#Cc1ccc2c(-c3ccnc(NC4CC4)n3)c(-c3ccc(F)cc3)nn2c1` yielded an inhibition of 1.03%. `CNC(=O)c1ncccc1Nc1nc(Nc2cc3c(cc2OC)CCCN3C(=O)CN(C)C)nc2[nH]ccc12` gave an inhibition of 1.54%. `Nc1nccc(-c2c(-c3ccc(F)cc3)ncn2C2CCNCC2)n1` was tested, and the inhibition was 4.75% and 1.44%. `c1cnn2ncc(-c3ccnc(NCCCN4CCOCC4)n3)c2c1` gave an inhibition of 7.83%.
